Measurements: PubChem BioAssay AID1159580 (chemical genetic matrix, 2015)
Values joined by “and” are separate entries in the source; they are usually repeats but may differ in a detail not shown here. Equal entries are not always repeated. About 2,000 (36%) of roughly 5,500 compounds were called active. About 18% were inconclusive and are not listed. Cut-off read from the data, not from the text of the source: active = normalized growth mostly below about 0.91 (no sharp cut-off); inconclusive = no clear call, values can overlap the other calls; inactive = mostly above about 0.92. The list shows a part of the results.

Experiment: chemical genetic growth profiling, strain panel (AID 1159580);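 note: tested at 20 µM; growth read once vehicle control cultures reached saturation at 30 °C; 1 = growth at the plate median or of vehicle wells; lower values mean less growth of the strain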
Conditions: growth OD

Measured: normalized growth

N[C@@H](C(=O)N[C@@H]1C(=O)N2C(C(=O)O)=C(Cl)CS[C@H]12)c1ccccc1
active: S. cerevisiae deletion strains, locus YPL241C, strain CIN2, hits give low values 1.09 [resistant]
inactive: S. cerevisiae deletion strains, locus YAL013W, strain DEP1, hits give low values 1.01 | S. cerevisiae deletion strains, locus YBR021W, strain FUR4, hits give low values 1 | S. cerevisiae deletion strains, locus YBR229C, strain ROT2, hits give low values 1.02 | S. cerevisiae deletion strains, locus YCL029C, strain bik1, hits give low values 1.03 | S. cerevisiae deletion strains, locus YDL035C, strain GPR1, hits give low values 1.01 | S. cerevisiae deletion strains, locus YDL074C, strain BRE1, hits give low values 1.02 | S. cerevisiae deletion strains, locus YDL101C, strain DUN1, hits give low values 1.01 | S. cerevisiae deletion strains, locus YDL134C, strain PPH21, hits give low values 1.01 | S. cerevisiae deletion strains, locus YDL185W, strain tfp1, hits give low values 1.02 | S. cerevisiae deletion strains, locus YDL192W, strain arf1, hits give low values 1.02 | S. cerevisiae deletion strains, locus YDR101C, strain arx1, hits give low values 1.01 | S. cerevisiae deletion strains, locus YDR150W, strain NUM1, hits give low values 1.01 | S. cerevisiae deletion strains, locus YDR162C, strain NBP2, hits give low values 1.02 | S. cerevisiae deletion strains, locus YDR318W, strain mcm21, hits give low values 1.02 | S. cerevisiae deletion strains, locus YDR388W, hits give low values 1.02 | S. cerevisiae deletion strains, locus YDR502C, strain sam2, hits give low values 1.02 | S. cerevisiae deletion strains, locus YEL061C, strain CIN8, hits give low values 1.01 | S. cerevisiae deletion strains, locus YER110C, hits give low values 1.03 | S. cerevisiae deletion strains, locus YER155C, strain BEM2, hits give low values 1 | S. cerevisiae deletion strains, locus YER167W, strain BCK2, hits give low values 1.01 | S. cerevisiae deletion strains, locus YGL078C, strain dbp3, hits give low values 1.02 | S. cerevisiae deletion strains, locus YGL086W, strain mad1, hits give low values 1.01 | S. cerevisiae deletion strains, locus YGL248W, strain PDE1, hits give low values 1.02 | S. cerevisiae deletion strains, locus YGR078C, strain PAC10, hits give low values 1.01 | S. cerevisiae deletion strains, locus YGR135W, strain pre9, hits give low values 1.01 | S. cerevisiae deletion strains, locus YGR229C, strain SMI1, hits give low values 1.01 | S. cerevisiae deletion strains, locus YGR252W, strain gcn5, hits give low values 1.04 | S. cerevisiae deletion strains, locus YHR030C, strain SLT2, hits give low values 1.01 and 0.982 | S. cerevisiae deletion strains, locus YHR079C, strain IRE1 (second series), hits give low values 1.02 | S. cerevisiae deletion strains, locus YHR079C, strain IRE1, hits give low values 0.976 | S. cerevisiae deletion strains, locus YHR094C, strain hxt1, hits give low values 1.02 | S. cerevisiae deletion strains, locus YHR129C, strain ARP1, hits give low values 1.01 | S. cerevisiae deletion strains, locus YHR200W, strain rpn10, hits give low values 1.03 | S. cerevisiae deletion strains, locus YIL066C, strain RNR3, hits give low values 1.03 | S. cerevisiae deletion strains, locus YIL073C, strain SPO22, hits give low values 1.08 | S. cerevisiae deletion strains, locus YIL125W, strain kgd1, hits give low values 1.02 | S. cerevisiae deletion strains, locus YIR030C, strain dcg1, hits give low values 1.03 | S. cerevisiae deletion strains, locus YJL095W, strain BCK1, hits give low values 1.01 and 0.976 | S. cerevisiae deletion strains, locus YJL134W, strain LCB3, hits give low values 1.01 | S. cerevisiae deletion strains, locus YJL168C, strain set2, hits give low values 1.02 | S. cerevisiae deletion strains, locus YJL187C, strain SWE1 (second series), hits give low values 1.02 | S. cerevisiae deletion strains, locus YJR043C, strain POL32, hits give low values 1.01 | S. cerevisiae deletion strains, locus YJR066W, strain TOR1, hits give low values 0.928 | S. cerevisiae deletion strains, locus YJR075W, strain HOC1, hits give low values 0.999 | S. cerevisiae deletion strains, locus YKL009W, strain mrt4, hits give low values 1.02 | S. cerevisiae deletion strains, locus YKL068W, hits give low values 1.03 | S. cerevisiae deletion strains, locus YKL085W, strain MDH1 (second series), hits give low values 1.02 | S. cerevisiae deletion strains, locus YKL085W, strain MDH1, hits give low values 1.02 | S. cerevisiae deletion strains, locus YKL190W, strain CNB1, hits give low values 1.01 | S. cerevisiae deletion strains, locus YKR001C, strain vps1, hits give low values 1.02 | S. cerevisiae deletion strains, locus YLR039C, strain RIC1, hits give low values 1.05 | S. cerevisiae deletion strains, locus YLR058C, strain SHM2, hits give low values 1.01 | S. cerevisiae deletion strains, locus YLR102C, strain apc9, hits give low values 1.03 | S. cerevisiae deletion strains, locus YLR113W, strain HOG1, hits give low values 1 | S. cerevisiae deletion strains, locus YLR262C, strain YPT6, hits give low values 1.04 | S. cerevisiae deletion strains, locus YLR268W, strain sec22, hits give low values 1.02 | S. cerevisiae deletion strains, locus YLR330W, strain CHS5, hits give low values 1.01 | S. cerevisiae deletion strains, locus YLR342W, strain FKS1 (second series), hits give low values 0.986 | S. cerevisiae deletion strains, locus YLR371W, strain rom2, hits give low values 1.01 | S. cerevisiae deletion strains, locus YLR418C, strain cdc73, hits give low values 1.03 | S. cerevisiae deletion strains, locus YML016C, strain PPZ1, hits give low values 1.01 | S. cerevisiae deletion strains, locus YML032C, strain rad52, hits give low values 1.02 | S. cerevisiae deletion strains, locus YML124C, strain tub3, hits give low values 1.02 | S. cerevisiae deletion strains, locus YMR078C, strain ctf18, hits give low values 1.04 | S. cerevisiae deletion strains, locus YMR223W, strain ubp8, hits give low values 1.02 | S. cerevisiae deletion strains, locus YMR263W, strain SAP30, hits give low values 1.01 | S. cerevisiae deletion strains, locus YMR307W, strain GAS1, hits give low values 1.05 | S. cerevisiae deletion strains, locus YNL067W, strain RPL9B, hits give low values 1.01 | S. cerevisiae deletion strains, locus YNL128W, strain TEP1, hits give low values 0.998 | S. cerevisiae deletion strains, locus YNL153C, strain GIM3, hits give low values 1.01 | S. cerevisiae deletion strains, locus YNL183C, strain NPR1, hits give low values 0.932 | S. cerevisiae deletion strains, locus YNL233W, strain BNI4, hits give low values 1.01 | S. cerevisiae deletion strains, locus YNL250W, strain rad50, hits give low values 1.01 | S. cerevisiae deletion strains, locus YNL271C, strain bni1, hits give low values 1.02 | S. cerevisiae deletion strains, locus YNL298W, strain CLA4, hits give low values 1.03 | S. cerevisiae deletion strains, locus YNL307C, strain MCK1, hits give low values 1.02 | S. cerevisiae deletion strains, locus YNL322C, strain KRE1, hits give low values 1.01 | S. cerevisiae deletion strains, locus YNR052C, strain pop2, hits give low values 1.02 | S. cerevisiae deletion strains, locus YOL006C, strain TOP1, hits give low values 1.02 | S. cerevisiae deletion strains, locus YOL012C, strain htz1 1.44 | S. cerevisiae deletion strains, locus YOL147C, strain pex11, hits give low values 1.02 | S. cerevisiae deletion strains, locus YOR061W, strain CKA2, hits give low values 1 | S. cerevisiae deletion strains, locus YOR069W, strain VPS5, hits give low values 0.999 | S. cerevisiae deletion strains, locus YOR136W, strain idh2, hits give low values 1.02 | S. cerevisiae deletion strains, locus YOR144C, strain elg1, hits give low values 1.02 | S. cerevisiae deletion strains, locus YOR184W, strain ser1, hits give low values 1.02 | S. cerevisiae deletion strains, locus YOR231W, strain MKK1, hits give low values 0.987 | S. cerevisiae deletion strains, locus YOR316C, strain cot1, hits give low values 1.02 | S. cerevisiae deletion strains, locus YPL055C, strain LGE1, hits give low values 1 | S. cerevisiae deletion strains, locus YPL256C, strain CLN2, hits give low values 0.971 | S. cerevisiae deletion strains, locus YPR119W, strain clb2, hits give low values 1.03 | S. cerevisiae deletion strains, locus YPR141C, strain kar3, hits give low values 1.03 | S. cerevisiae deletion strains, locus YPR163C, strain tif3, hits give low values 1.02 | S. cerevisiae deletion strains, locus YPR167C, strain met16, hits give low values 1.02 | S. cerevisiae deletion strains, strain wtn01, hits give low values 1.02 | S. cerevisiae strains, strain wild type, hits give low values 1.01
